Assay [1] concerns the target human Casein Kinase 2- alpha 2 beta 2 (CK2a2b2), CSNK2A1 (gene 1457) (UniProt P68400). In words: NVS_ENZ_hCK2a2b2: NovaScreen (NVS) Enzymatic Assay for human Casein Kinase 2- alpha 2 beta 2 (CK2a2b2) (AID 2283147). The procedure:
(§1) NVS_ENZ_hCK2a2b2 is a biochemical, single-readout assay that uses extracted gene-proteins in a cell-free assay. Measurements were taken 1 hour after chemical dosing in a 384-well plate.NVS_ENZ_hCK2a2b2 is one of one assay component(s) measured or calculated from the NVS_ENZ_hCK2a2b2 assay. It is designed to make measurements of enzyme activity, a form of enzyme reporter, as detected with fluorescence intensity signals by Fluorescence and electrophoretic mobility shift technology.Data from the assay component NVS_ENZ_hCK2a2b2 was analyzed into 1 assay endpoint. This assay endpoint, NVS_ENZ_hCK2a2b2, was analyzed in the positive analysis fitting direction relative to DMSO as the negative control and baseline of activity. Using a type of enzyme reporter, loss-of-signal activity can be used to understand changes in the enzymatic activity as they relate to the gene CSNK2A1. Furthermore, this assay endpoint can be referred to as a primary readout, because this assay has produced multiple assay endpoints where this one serves a enzymatic activity function. To generalize the intended target to other relatable targets, this assay endpoint is annotated to the kinase intended target family, where the subfamily is serine/threonine kinase.
(§2) Binding assays used specific radioligands (tritiated, iodinated) with non-radioactive competitive displacement ligands in agonist or antagonist protocols (as indicated) and various reference compounds and inhibitors to titrate specific binding to receptors and transporters. Most enzyme assays (CYPs, kinases, phosphatases, proteases, HDACs) used recombinant protein and specific substrates (fluorescence mostly, some colorimetric and radioactive) and inhibitors, followed by a biochemical separation of substrate and product. All assays for the biochemical HTS were initially run in duplicate at a single concentration (10 uM for CYP450 assays and 25 uM for all others). Assay-chemical combinations meeting a pre-defined threshold (e.g., 30% inhibition and other criteria defined below) were then run in singleton concentration-response format with maximum concentration of 20 uM for CYPs and 50 uM for all others. Each assay was run with positive and negative controls, and concurrent controls on every plate. The follow-up (secondary) screen tested active chemical-pairs in concentration series, as well as a few additional assays not tested in the primary screen, some selected negative inactives, and several cases re-run in the concentration series for confirmatory purposes.

Assay [2] concerns the target human Casein Kinase 1-delta (CK1D), CSNK1D (gene 1453) (UniProt P48730). The assay can be described thus: NVS_ENZ_hCK1D: NovaScreen (NVS) Enzymatic Assay for human Casein Kinase 1-delta (CK1D) (AID 2283148). The method in brief:
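Recombinant human CK1-delta, cell-free; fluorescent substrate with electrophoretic mobility-shift separation of product, read 1 h after dosing. Single 25 uM duplicate screen, then concentration-response up to 50 uM; loss of signal vs DMSO.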

Assay [3] concerns the target human Esterase Plasma (ES), BCHE (gene 590) (UniProt P06276). In words: NVS_ENZ_hES: NovaScreen (NVS) Enzymatic Assay for human Esterase Plasma (ES) (AID 2283157). The method in brief: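 Human plasma-derived enzyme, cell-free, colorimetric readout at 0.25 h. Primary screen 25 uM in duplicate; hits (e.g. ≥30% inhibition) rerun singleton up to 50 uM. DMSO = negative control/baseline.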

In assay [4] the target is human Ephrin type-A Receptor 1 (EphA1), EPHA1 (gene 2041) (UniProt P21709). In words: NVS_ENZ_hEphA1: NovaScreen (NVS) Enzymatic Assay for human Ephrin type-A Receptor 1 (EphA1) (AID 2283158).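 Note: activity is signal loss versus DMSO meaning EphA1 kinase inhibition.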 The method in brief:
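Biochemical kinase assay run cell-free; 1 h incubation; readout is fluorescence with mobility-shift separation of product. Concentration-response up to 50 uM for actives from a 25 uM screen.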

The target of assay [5] is human Dual Specificity Protein Phosphatase 3 (DUSP3), DUSP3 (gene 1845) (UniProt P51452). The assay can be described thus: NVS_ENZ_hDUSP3: NovaScreen (NVS) Enzymatic Assay for human Dual Specificity Protein Phosphatase 3 (DUSP3) (AID 2283152).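 Note: phosphatase activity of recombinant human DUSP3 on a fluorogenic substrate without cells.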 The method in brief:
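Cell-free fluorescence-intensity enzyme activity assay with recombinant protein and substrate; loss of signal fitted relative to DMSO baseline. Primary screen in duplicate at 25 uM, actives then run in concentration series; measured 0 h after dosing.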

Assay [6] has as its target human Ephrin type-B Receptor 1 (EphB1), EPHB1 (gene 2047) (UniProt P54762). In words: NVS_ENZ_hEphB1: NovaScreen (NVS) Enzymatic Assay for human Ephrin type-B Receptor 1 (EphB1) (AID 2283154). The procedure:
as §1, with “NVS_ENZ_hEphB1” for “NVS_ENZ_hCK2a2b2”, “plate.NVS_ENZ_hEphB1” for “plate.NVS_ENZ_hCK2a2b2”, “NVS_ENZ_hEphB1,” for “NVS_ENZ_hCK2a2b2,”, “EPHB1.” for “CSNK2A1.”, “receptor tyrosine” for “serine/threonine”
as §2, with “Assay-chemical combinations meeting a pre-defined threshold (e.g., 30% inhibition and other criteria defined below) were then run in singleton concentration-response format with maximum concentration of 20 uM for CYPs and 50 uM for all others.” left out

Assay [7] concerns the target human Caspase 8 (CASP8), CASP8 (gene 841) (UniProt Q14790). In words: NVS_ENZ_hCASP8: NovaScreen (NVS) Enzymatic Assay for human Caspase 8 (CASP8) (AID 2283146). The method in brief:
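The primary screen tested compounds in duplicate at a single 25 uM concentration, with actives followed up in concentration series. Activity of recombinant (E. coli) protease was measured by fluorescence 1 h post-dose, as signal loss against DMSO.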

Assay [8] has as its target human Elastase, ELANE (gene 1991) (UniProt P08246). The assay can be described thus: NVS_ENZ_hElastase: NovaScreen (NVS) Enzymatic Assay for human Elastase (AID 2283153). The method in brief: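 Concentration-response to 50 uM max, run singly for chemicals passing a threshold (e.g., 30% inhibition) in a duplicate 25 uM single-point screen. Neutrophil-derived human elastase, absorbance read-out of enzyme activity at 1.5 h; DMSO baseline.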

The next assay deals with CDK2 (gene 1017) (UniProt P24941). In words: NVS_ENZ_hCDK2: NovaScreen (NVS) Enzymatic Assay for human Cyclin-Cependent Kinase 2 (CDK2) (AID 2283144). An outline of the steps:
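Compounds screened in duplicate at 25 uM, then in singleton concentration-response to a maximum of 50 uM, against recombinant CDK2; kinase activity read 1 hr after dosing by fluorescence with mobility-shift separation of substrate and product.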

Assay [9] concerns the target human Colony Stimulating Factor 1 Receptor (CSF1R), CSF1R (gene 1436) (UniProt P07333). The assay can be described thus: NVS_ENZ_hCSF1R: NovaScreen (NVS) Enzymatic Assay for human Colony Stimulating Factor 1 Receptor (CSF1R) (AID 2283150). The procedure:
as §1, with “NVS_ENZ_hCSF1R” for “NVS_ENZ_hCK2a2b2”, “plate.NVS_ENZ_hCSF1R” for “plate.NVS_ENZ_hCK2a2b2”, “NVS_ENZ_hCSF1R,” for “NVS_ENZ_hCK2a2b2,”, “CSF1R.” for “CSNK2A1.”, “receptor tyrosine” for “serine/threonine”
as §2

Values joined by “and” are separate entries in the source; they are usually repeats but may differ in a detail not shown here. Equal entries are not always repeated. Results filed as inconclusive are left out. More than one record can exist for a structure, and the calls need not agree. Active and inactive are the calls of the source. Rule for the calls: active = hit-call score of the fitted dose curve at least 0.9, where 1 is the maximum; inconclusive = response in the unintended direction; inactive = score below 0.9.

AC50 and outcome data for 29 compounds are collected here from PubChem BioAssay (EPA / NIEHS).

Sequence of human Casein Kinase 2- alpha 2 beta 2 (CK2a2b2), CSNK2A1 (gene 1457) (P68400 whole entry, looked up): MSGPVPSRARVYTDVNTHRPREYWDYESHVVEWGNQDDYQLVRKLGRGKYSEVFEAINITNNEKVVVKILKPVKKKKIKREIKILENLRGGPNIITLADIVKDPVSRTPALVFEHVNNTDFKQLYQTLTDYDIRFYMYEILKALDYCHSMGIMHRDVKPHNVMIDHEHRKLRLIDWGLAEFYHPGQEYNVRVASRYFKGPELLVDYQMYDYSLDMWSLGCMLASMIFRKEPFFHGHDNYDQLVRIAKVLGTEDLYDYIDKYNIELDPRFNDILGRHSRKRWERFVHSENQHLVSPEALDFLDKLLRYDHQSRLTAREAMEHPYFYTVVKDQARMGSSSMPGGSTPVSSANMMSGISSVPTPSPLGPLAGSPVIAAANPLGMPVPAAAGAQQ
Sequence of human Dual Specificity Protein Phosphatase 3 (DUSP3), DUSP3 (gene 1845) (P51452 whole entry, looked up): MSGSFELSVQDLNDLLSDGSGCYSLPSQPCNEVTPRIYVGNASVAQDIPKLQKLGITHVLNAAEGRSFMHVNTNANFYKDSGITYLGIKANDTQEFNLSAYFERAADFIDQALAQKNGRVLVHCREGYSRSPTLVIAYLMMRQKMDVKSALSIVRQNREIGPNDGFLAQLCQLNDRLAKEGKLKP
Sequence of human Casein Kinase 1-delta (CK1D), CSNK1D (gene 1453) (P48730 whole entry, looked up): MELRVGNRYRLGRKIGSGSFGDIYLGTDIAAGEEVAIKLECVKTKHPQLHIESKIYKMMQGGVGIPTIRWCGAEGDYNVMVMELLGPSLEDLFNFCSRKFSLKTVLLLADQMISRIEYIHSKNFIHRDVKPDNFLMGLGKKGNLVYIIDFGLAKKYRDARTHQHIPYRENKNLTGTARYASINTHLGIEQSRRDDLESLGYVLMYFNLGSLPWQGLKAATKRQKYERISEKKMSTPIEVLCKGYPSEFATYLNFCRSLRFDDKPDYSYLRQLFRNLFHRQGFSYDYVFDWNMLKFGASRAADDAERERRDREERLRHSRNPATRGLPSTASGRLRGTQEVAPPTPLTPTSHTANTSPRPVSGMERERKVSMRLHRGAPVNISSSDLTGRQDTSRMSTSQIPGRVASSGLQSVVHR
Sequence of human Ephrin type-A Receptor 1 (EphA1), EPHA1 (gene 2041) (P21709 whole entry, looked up): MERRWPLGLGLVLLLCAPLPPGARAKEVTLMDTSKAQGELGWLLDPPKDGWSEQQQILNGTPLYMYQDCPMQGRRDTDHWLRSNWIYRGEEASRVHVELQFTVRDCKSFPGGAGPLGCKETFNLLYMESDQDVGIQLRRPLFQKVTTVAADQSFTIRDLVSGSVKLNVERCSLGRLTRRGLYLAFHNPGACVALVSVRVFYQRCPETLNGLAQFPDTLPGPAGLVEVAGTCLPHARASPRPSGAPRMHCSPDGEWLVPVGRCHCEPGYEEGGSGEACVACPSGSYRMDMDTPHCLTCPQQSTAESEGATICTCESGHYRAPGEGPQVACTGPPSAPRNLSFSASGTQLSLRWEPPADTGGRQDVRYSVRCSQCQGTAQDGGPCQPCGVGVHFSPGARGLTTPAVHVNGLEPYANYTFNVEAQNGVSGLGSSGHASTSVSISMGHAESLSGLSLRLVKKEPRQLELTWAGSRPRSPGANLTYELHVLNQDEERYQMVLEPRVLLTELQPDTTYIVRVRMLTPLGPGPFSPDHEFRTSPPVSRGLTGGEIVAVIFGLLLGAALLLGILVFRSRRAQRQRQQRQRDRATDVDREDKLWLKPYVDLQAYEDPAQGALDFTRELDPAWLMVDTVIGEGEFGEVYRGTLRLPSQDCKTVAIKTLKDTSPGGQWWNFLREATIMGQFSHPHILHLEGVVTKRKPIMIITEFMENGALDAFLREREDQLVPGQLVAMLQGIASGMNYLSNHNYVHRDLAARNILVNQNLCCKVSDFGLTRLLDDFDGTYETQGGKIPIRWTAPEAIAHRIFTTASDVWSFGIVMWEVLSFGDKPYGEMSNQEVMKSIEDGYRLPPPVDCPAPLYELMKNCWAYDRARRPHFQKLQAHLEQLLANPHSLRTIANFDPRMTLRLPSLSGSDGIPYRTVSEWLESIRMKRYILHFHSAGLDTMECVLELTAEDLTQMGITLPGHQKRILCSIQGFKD
Sequence of human Colony Stimulating Factor 1 Receptor (CSF1R), CSF1R (gene 1436) (P07333 whole entry, looked up): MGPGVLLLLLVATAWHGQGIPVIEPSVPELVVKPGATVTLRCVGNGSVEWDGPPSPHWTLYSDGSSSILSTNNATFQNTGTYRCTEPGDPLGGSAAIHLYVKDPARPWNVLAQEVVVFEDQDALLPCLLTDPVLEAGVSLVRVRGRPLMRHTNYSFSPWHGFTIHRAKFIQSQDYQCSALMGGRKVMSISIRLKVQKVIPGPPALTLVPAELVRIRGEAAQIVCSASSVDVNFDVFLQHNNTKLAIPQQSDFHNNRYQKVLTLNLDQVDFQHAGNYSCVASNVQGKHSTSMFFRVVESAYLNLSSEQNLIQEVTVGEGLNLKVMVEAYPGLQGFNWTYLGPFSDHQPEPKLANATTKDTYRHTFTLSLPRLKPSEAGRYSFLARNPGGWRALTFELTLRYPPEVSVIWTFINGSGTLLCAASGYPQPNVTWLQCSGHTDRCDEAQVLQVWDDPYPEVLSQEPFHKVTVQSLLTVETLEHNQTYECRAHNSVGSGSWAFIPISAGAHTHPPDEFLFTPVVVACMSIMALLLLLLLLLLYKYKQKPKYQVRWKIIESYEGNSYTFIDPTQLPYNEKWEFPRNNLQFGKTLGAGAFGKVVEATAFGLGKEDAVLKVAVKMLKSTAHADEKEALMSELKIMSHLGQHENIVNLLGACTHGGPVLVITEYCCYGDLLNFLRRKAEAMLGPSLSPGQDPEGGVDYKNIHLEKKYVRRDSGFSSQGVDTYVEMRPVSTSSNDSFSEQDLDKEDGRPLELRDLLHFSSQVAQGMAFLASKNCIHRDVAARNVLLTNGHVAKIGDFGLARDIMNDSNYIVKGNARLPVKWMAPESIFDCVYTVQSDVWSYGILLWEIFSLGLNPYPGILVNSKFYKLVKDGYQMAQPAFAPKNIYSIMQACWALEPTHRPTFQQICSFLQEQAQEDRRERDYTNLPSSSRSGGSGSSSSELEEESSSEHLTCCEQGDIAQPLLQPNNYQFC
Sequence of human Esterase Plasma (ES), BCHE (gene 590) (P06276 whole entry, looked up): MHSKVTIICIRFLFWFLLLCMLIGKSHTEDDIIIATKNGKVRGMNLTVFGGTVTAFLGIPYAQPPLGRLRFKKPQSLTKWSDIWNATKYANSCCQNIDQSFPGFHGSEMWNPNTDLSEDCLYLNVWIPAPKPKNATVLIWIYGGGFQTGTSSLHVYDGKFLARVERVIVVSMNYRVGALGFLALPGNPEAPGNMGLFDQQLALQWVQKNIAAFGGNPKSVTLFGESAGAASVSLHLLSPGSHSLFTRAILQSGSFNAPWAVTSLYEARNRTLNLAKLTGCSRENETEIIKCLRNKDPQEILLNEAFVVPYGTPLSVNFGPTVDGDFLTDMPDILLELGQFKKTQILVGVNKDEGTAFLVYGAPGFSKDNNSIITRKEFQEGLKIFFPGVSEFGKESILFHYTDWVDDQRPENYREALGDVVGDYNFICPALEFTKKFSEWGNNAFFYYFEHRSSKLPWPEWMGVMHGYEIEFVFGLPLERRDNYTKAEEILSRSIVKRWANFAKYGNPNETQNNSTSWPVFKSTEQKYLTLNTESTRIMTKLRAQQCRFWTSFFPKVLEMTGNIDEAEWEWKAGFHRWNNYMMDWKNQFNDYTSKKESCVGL
Sequence of human Caspase 8 (CASP8), CASP8 (gene 841) (Q14790 whole entry, looked up): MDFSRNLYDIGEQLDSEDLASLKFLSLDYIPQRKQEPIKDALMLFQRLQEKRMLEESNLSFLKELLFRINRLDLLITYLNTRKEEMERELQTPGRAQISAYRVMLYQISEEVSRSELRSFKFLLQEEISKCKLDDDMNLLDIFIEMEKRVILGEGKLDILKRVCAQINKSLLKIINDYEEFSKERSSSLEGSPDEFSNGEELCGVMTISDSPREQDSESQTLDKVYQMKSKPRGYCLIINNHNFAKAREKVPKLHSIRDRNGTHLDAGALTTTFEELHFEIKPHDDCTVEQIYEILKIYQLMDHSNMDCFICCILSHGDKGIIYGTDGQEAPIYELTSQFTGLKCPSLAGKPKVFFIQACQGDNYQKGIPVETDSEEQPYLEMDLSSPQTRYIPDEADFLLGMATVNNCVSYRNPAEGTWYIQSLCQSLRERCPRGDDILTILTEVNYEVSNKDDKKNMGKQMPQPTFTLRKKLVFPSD
Sequence of human Ephrin type-B Receptor 1 (EphB1), EPHB1 (gene 2047) (P54762 whole entry, looked up): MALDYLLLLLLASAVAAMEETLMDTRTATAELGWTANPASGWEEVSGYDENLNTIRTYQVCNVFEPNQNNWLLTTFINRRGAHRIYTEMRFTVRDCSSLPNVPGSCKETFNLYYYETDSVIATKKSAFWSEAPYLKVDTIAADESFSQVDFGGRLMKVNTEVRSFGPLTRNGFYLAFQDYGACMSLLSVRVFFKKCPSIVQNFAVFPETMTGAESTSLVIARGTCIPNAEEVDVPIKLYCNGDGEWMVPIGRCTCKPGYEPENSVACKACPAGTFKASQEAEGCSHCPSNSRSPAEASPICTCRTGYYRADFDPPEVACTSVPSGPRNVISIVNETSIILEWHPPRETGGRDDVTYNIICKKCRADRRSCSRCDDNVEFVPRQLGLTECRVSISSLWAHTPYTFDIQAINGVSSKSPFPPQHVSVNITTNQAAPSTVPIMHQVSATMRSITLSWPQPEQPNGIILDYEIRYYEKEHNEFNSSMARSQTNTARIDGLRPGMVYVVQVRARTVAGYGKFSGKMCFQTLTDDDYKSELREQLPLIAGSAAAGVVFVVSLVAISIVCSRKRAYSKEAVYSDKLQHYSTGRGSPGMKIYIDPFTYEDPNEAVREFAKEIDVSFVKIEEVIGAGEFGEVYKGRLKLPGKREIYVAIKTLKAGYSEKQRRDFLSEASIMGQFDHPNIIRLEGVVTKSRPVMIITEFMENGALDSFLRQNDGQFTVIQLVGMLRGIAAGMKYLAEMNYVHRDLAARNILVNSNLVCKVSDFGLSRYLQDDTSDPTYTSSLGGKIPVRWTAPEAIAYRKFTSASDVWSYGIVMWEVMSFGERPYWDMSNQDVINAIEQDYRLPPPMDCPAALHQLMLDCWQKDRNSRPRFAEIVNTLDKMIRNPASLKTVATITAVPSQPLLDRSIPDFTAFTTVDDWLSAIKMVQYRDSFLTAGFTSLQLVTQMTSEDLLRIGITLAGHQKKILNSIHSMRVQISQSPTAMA

As usually defined, the AC50 is the concentration at which the activity in the assay is half-maximal. As to `c1ccc2[nH]c(-c3cscn3)nc2c1`, the values for the half-maximal activity concentration (AC50) in [1] and in [2] were 25 µM (active) and 19.8 µM (active), respectively. In addition, the outcome in assay [3] and in [4] was inactive.
In the case of `CC(=O)[C@H]1CC[C@H]2[C@@H]3CCC4=CC(=O)CC[C@]4(C)[C@H]3CC[C@]12C`, the result in assay [2] was inactive.
As for `CCCCOC(=O)[C@@H](C)Oc1ccc(Oc2ccc(C(F)(F)F)cn2)cc1`, the call in assay [5] was inactive.
On to `CCOC(=O)C(C)Oc1ccc(Oc2nc3ccc(Cl)cc3o2)cc1` (configuration not stated), for which the compound was called inactive in assay [6] and in assay [3].
On to `CCCOC(=O)NCCCN(C)C`, for which the compound was classed as inactive in assay [6].
Consider `O=C(c1ccccc1)C1CCCCC1`, for which, in [4], the compound was called inactive.
In the case of `CCN(CC)C(=O)c1cccc(C)c1`, in assay [3], the compound was called inactive.
Regarding `C[C@]12CC[C@@H]3c4ccc(O)cc4C[C@@H](CCCCCCCCCS(=O)CCCC(F)(F)C(F)(F)F)[C@H]3[C@@H]1CC[C@@H]2O` (some centres not stated), the outcome in assay [7], in [5] and in assay [4] was inactive.
On to `N#CSCSc1nc2ccccc2s1`, for which, in assay [1], the AC50 is 14.4 µM (active). Further, the compound was called inactive in [6] and in [4].
In the case of `CCCN(CCC)c1c([N+](=O)[O-])cc(C(F)(F)F)c(N)c1[N+](=O)[O-]`, the outcome in [7] and in assay [6] was inactive.
Regarding `C#CCOC(=O)[C@@H](C)Oc1ccc(Oc2ncc(Cl)cc2F)cc1`, the compound was called inactive in assay [5] and in [8].
Consider `O=C(c1ccc(O)cc1O)c1ccc(O)cc1O`, for which the AC50 was 17 µM (active) in the assay with CDK2 (gene 1017), 17.3 µM (active) in [2], 11.6 µM (active) in assay [9] and 25 µM (active) in assay [4].
With `CC(C)CCCCCCc1ccc(O)cc1`, the call in [2] was inactive.
In the case of `CCOC(=O)[C@H](C)Oc1ccc(Oc2nc3ccc(Cl)cc3o2)cc1`, the AC50 in [9] was 3.18 µM (active).
On to `COC(=O)c1c(Cl)nn(C)c1S(=O)(=O)NC(=O)Nc1nc(OC)cc(OC)n1`, for which the AC50 in assay [2] is 21.1 µM (active).
Consider `CCCCCOC(=O)COc1cc(N2C(=O)C3=C(CCCC3)C2=O)c(F)cc1Cl`, for which the compound was classed as inactive in [8].
Turning to `O=C(Nc1ccc([N+](=O)[O-])cc1Cl)c1cc(Cl)ccc1O`, the result in assay [2] was inactive.
`S=C(S)NCCNC(=S)S.[Mn+2].[S-]C([S-])=NCCN=C([S-])[S-].[Zn+2]`: the concentration at half-maximal activity (AC50) with CDK2 (gene 1017) is 0.879 µM (active); in assay [1], 5.4 µM (active); in assay [2], 18.2 µM (active) and 33.6 µM (active); in assay [9] it was 963 nM (active) and 315 nM (active) and 12.9 µM (active); in assay [4], 43.5 µM (active). Further, the compound was called inactive in assay [7] and in [4].
Consider `N[C@@H](Cc1cc(I)c(Oc2ccc(O)c(I)c2)c(I)c1)C(=O)O`, for which the compound was called inactive (with CDK2 (gene 1017); in [8]; in [4]). For the same compound, the AC50 in assay [5] is 6.35 µM (active).
With `CCNc1nc(N)nc(Cl)n1`, the half-maximal activity concentration (AC50) in assay [2] was 22.1 µM (active). The compound was called inactive in [9].
For `CC(C)(c1ccc(O)cc1)c1ccc(O)cc1`, the result in [7] and in assay [3] was inactive. The AC50 in assay [2] is 25.4 µM (active).
Turning to `Oc1ccc(C(c2ccc(O)cc2)C(Cl)(Cl)Cl)cc1`, in [6], the call was inactive.
As for `COC(=O)CSc1cc(N=c2sc(=O)n3n2CCCC3)c(F)cc1Cl`, the call in assay [5], in assay [6] and in assay [3] was inactive.
As to `CCCCOC(=O)C(C)Oc1ccc(Oc2ccc(C(F)(F)F)cn2)cc1` (configuration not stated), the result in assay [9] was inactive.
As to `CCCCC(CC)COC(=O)c1ccccc1C(=O)O` (configuration not stated), the compound was classed as inactive in assay [2].
Take `COC(=O)c1cccc(C)c1S(=O)(=O)NC(=O)Nc1nc(OCC(F)(F)F)nc(N(C)C)n1`: the call in assay [7] and in assay [8] was inactive.
Take `O=C(O)C1(C(=O)Nc2ccc(Cl)cc2Cl)CC1`: the AC50 in the assay with CDK2 (gene 1017) is 7.29 µM (active); in assay [7], 7.55 µM (active); in assay [1], 12.7 µM (active). The compound was classed as inactive in assay [9].
`S=C([S-])NCCNC(=S)[S-].[Mn+2]`: the concentration at half-maximal activity (AC50) with CDK2 (gene 1017) is 11.4 µM (active); in assay [1], 3.93 µM (active); in assay [2], 25 µM (active); in [9] it was 5.51 µM (active). For the same compound, the compound was called inactive in [7], in [5] and in [8].
Regarding `CCOC(=O)NCCOc1ccc(Oc2ccccc2)cc1`, the call in assay [5] and in assay [4] was inactive.
